Source: PubChem BioAssay (Tox21)
Results filed as inconclusive are left out. Calls of active or inactive are those of the source. Unless noted, calls follow the shape of the dose curve; as a rule, active = well fitted curve in the direction sought with a large enough effect in the repeat runs; inconclusive = weak or mixed curves; inactive = no such curve, though single readings can be large; an effect the other way counts as inactive or inconclusive.

What was measured:
[1] = qHTS assay to identify small molecule antagonists of the glucocorticoid receptor (GR) signaling pathway - cell viability counter screen (AID 720693); also: nearly all actives have a fitted effect of over 55% in size
[2] = qHTS assay for identifying genotoxic compounds that show differential cytotoxicity against isogenic chicken DT40 cell lines with known DNA damage response pathways - wild type cell line (AID 743012); also: nearly all actives have a fitted effect of over 60% in size; also: potency is read from the fitted curve at half-maximal effect
Procedure, shortened: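 Luminescent ATP viability signal (CellTiter-Glo, 30 min RT) recorded after wild type DT40 cells were incubated with compounds for 40 h at 37 C/5% CO2.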

[3] = qHTS assay for identifying genotoxic compounds that show differential cytotoxicity against isogenic chicken DT40 cell lines with known DNA damage response pathways - Rev3 mutant cell line (AID 743014); also: nearly all actives have a fitted effect of over 55% in size; also: potency is read from the fitted curve at half-maximal effect
[4] = qHTS assay for identifying genotoxic compounds that show differential cytotoxicity against isogenic chicken DT40 cell lines with known DNA damage response pathways - Rad54/Ku70 mutant cell line (AID 743015); also: nearly all actives have a fitted effect of over 60% in size; also: potency is read from the fitted curve at half-maximal effect
[5] = qHTS assay to identify small molecule antagonists of the androgen receptor (AR) signaling pathway - cell viability counter screen (AID 743033; also: nearly all actives have a fitted effect of over 45% in size)
[6] = target: Androgen receptor (Homo sapiens) (UniProt P10275); assay: qHTS assay to identify small molecule antagonists of the androgen receptor (AR) signaling pathway (AID 743035; active = well fitted inhibition curve with a large enough effect in the signal ratio in the repeat runs, not every such curve was filed as active; the % refers to the signal ratio)
Chain of Androgen receptor (Homo sapiens) (P10275 whole entry, looked up): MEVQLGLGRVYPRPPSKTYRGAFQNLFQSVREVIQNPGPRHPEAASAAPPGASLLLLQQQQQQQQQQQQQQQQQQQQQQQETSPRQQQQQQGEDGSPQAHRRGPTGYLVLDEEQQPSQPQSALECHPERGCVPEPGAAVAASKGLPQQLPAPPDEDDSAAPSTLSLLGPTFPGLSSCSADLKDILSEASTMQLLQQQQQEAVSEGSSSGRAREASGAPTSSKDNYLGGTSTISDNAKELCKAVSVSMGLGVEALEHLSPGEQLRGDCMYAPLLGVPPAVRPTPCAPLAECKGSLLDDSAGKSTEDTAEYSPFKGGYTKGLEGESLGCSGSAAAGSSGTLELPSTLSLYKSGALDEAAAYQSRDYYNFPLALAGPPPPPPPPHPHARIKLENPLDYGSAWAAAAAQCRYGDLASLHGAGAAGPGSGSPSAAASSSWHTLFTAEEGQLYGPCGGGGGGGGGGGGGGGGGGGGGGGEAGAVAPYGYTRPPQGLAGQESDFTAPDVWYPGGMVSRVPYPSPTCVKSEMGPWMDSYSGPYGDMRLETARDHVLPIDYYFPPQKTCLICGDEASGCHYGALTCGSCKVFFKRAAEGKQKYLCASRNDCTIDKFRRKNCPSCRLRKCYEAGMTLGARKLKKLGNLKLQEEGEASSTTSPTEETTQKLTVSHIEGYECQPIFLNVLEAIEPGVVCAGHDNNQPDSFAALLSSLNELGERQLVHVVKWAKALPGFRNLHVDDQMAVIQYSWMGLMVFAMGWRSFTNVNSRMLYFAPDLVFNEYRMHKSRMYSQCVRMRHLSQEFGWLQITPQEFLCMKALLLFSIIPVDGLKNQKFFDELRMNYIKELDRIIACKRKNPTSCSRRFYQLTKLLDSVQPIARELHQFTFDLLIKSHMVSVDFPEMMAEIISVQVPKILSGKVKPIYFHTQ
Procedure, shortened: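 Quantitative HTS of the Tox21 10K library used HEK293 AR-UAS-bla cells stimulated with R1881 alongside compound for 16 h at 37C, followed by beta-lactamase FRET detection (LiveBLAzer B/G, 2 h, RT).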

[7] = target: Androgen receptor (Homo sapiens) (UniProt P10275); assay: qHTS assay to identify small molecule agonists of the androgen receptor (AR) signaling pathway (AID 743036; active = well fitted activation curve with a large enough effect in the signal ratio in the repeat runs, with a control signal flat, not every such curve was filed as active; the % refers to the signal ratio)
Procedure, shortened: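 Agonist activity was scored by beta-lactamase reporter fluorescence in stably transfected HEK293 cells exposed to compounds for 16 h at 37C and 5% CO2. Substrate loading took 2 h at room temperature.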

[8] = target: Androgen receptor (Homo sapiens) (UniProt P10275); assay: qHTS assay to identify small molecule agonists of the androgen receptor (AR) signaling pathway using the MDA cell line (AID 743040; also: nearly all actives have a fitted effect of over 20% in size; also: potency is read from the fitted curve at half-maximal effect)
Procedure, shortened: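 Agonist activity is measured as luciferase luminescence in human MDA-kb2 cells whose MMTV reporter responds to both AR and GR. Compounds in DMSO incubate 16 h at 37C, 0% CO2, and ONE-Glo is read after 30 min.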

[9] = qHTS assay to identify small molecule antagonists of the androgen receptor (AR) signaling pathway using the MDA cell line - cell viability counter screen (AID 743041; also: nearly all actives have a fitted effect of over 45% in size)
Procedure, shortened: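 qHTS viability read-out; MDA-kb2 AR-luc; R1881-stimulated; 16 h exposure at 37C, 0% CO2; CellTiter-Fluor, 30 min; fluorescence intensity.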

[10] = target: Androgen receptor (Homo sapiens) (UniProt P10275); assay: qHTS assay to identify small molecule antagonists of the androgen receptor (AR) signaling pathway using the MDA cell line (AID 743042; also: nearly all actives have a fitted effect of over 55% in size)
Procedure, shortened: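 MDA-kb2 cells (human breast carcinoma, stably carrying an MMTV-luciferase reporter responsive to AR and GR) were plated at 3,000 cells/well and preincubated 5 hr at 37C, then given compound plus R1881 agonist for 16 h. ONE-Glo luminescence was read.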

[11] = qHTS assay to identify small molecule antagonists of the thyroid receptor (TR) signaling pathway - cell viability counter screen (AID 743064); also: nearly all actives have a fitted effect of over 50% in size; also: potency is read from the fitted curve at half-maximal effect
Procedure, shortened: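 Same-well viability check: GH3.TRE-Luc cells stimulated with 1 nM T3 alongside test compound for 23.5 h, followed by CellTiter-Fluor fluorescence.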

[12] = qHTS assay to identify small molecule antagonists of the thyroid receptor (TR) signaling pathway (AID 743065); also: nearly all actives have a fitted effect of over 55% in size; also: potency is read from the fitted curve at half-maximal effect
Procedure, shortened: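 GH3.TRE-Luc rat pituitary cells carrying two TR response elements driving luciferase were plated for 4 h, given compound plus 1 nM T3 (final), and incubated 23.5 h at 37 C. ONE-Glo luminescence measured reporter inhibition; CellTiter-Fluor fluorescence tracked cytotoxicity.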

[13] = test system: thyroid hormone receptor (rat, GH3 cells); assay: qHTS assay to identify small molecule agonists of the thyroid receptor (TR) signaling pathway (AID 743066; calls by dose curve)
[14] = target: Estrogen receptor (Homo sapiens) (UniProt P03372); assay: qHTS assay to identify small molecule antagonists of the estrogen receptor alpha (ER-alpha) signaling pathway (AID 743069; active = well fitted curve in the direction sought with a large enough effect in the signal ratio in the repeat runs, not every such curve was filed as active; the % refers to the signal ratio)
Chain of Estrogen receptor (Homo sapiens) (P03372 whole entry, looked up): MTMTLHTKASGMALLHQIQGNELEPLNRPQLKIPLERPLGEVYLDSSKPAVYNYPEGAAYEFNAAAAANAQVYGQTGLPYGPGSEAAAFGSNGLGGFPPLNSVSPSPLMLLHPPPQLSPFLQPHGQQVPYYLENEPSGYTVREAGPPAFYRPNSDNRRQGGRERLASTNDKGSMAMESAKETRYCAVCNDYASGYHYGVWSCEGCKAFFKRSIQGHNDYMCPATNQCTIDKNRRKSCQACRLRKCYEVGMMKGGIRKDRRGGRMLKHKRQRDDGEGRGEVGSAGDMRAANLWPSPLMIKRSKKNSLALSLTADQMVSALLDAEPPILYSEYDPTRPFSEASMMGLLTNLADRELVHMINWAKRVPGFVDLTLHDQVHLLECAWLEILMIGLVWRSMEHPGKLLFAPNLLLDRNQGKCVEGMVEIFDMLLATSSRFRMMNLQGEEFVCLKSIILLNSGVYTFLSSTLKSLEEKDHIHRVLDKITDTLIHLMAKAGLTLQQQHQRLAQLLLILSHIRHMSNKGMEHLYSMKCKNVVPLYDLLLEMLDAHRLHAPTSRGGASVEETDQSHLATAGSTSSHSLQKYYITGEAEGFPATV
Procedure, shortened: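 Screening used a UAS-driven beta-lactamase reporter integrated into HEK293 cells expressing ER-alpha, stimulated with 17beta-estradiol alongside test compounds over 18 hr at 37C; signal came from LiveBLAzer B/G FRET fluorescence.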

[15] = qHTS assay to identify small molecule antagonists of the estrogen receptor alpha (ER-alpha) signaling pathway - cell viability counter screen (AID 743074; calls by dose curve; also: nearly all actives have a fitted effect of over 45% in size)
[16] = target: Estrogen receptor (Homo sapiens) (UniProt P03372); assay: qHTS assay to identify small molecule agonists of the estrogen receptor alpha (ER-alpha) signaling pathway (AID 743075; calls by dose curve)
[17] = target: Estrogen receptor (Homo sapiens) (UniProt P03372); assay: qHTS assay to identify small molecule agonists of the estrogen receptor alpha (ER-alpha) signaling pathway using the BG1 cell line (AID 743079); also: nearly all actives have a fitted effect of over 20% in size; also: potency is read from the fitted curve at half-maximal effect
[18] = qHTS assay to identify small molecule antagonists of the estrogen receptor alpha (ER-alpha) signaling pathway using the BG1 cell line (AID 743080; calls by dose curve;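 also: BG1 cells stimulated with 17beta-estradiol alongside compound; series mostly up to about 70 µM; nearly all actives have a fitted effect of over 25% in size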)
Procedure, shortened: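 Luminescence from a 4×ERE-luciferase reporter in BG1-Luc-4E2 cells served as read-out. Cells, pre-cultured 5 days in stripped-serum phenol-red-free medium, were exposed to compound with 17beta-estradiol co-stimulation for 21.5 h at 37 C.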

[19] = qHTS assay to identify small molecule antagonists of the estrogen receptor alpha (ER-alpha) signaling pathway using the BG1 cell line - cell viability counter screen (AID 743081);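 also: compound given together with 17beta-estradiol as the ER stimulus; series mostly up to about 70 µM; nearly all actives have a fitted effect of over 45% in size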
Aromatase (Homo sapiens) = Aromatase (Homo sapiens) (UniProt P11511); assay: qHTS assay to identify aromatase inhibitors (AID 743083)
Chain of Aromatase (Homo sapiens) (P11511 whole entry, looked up): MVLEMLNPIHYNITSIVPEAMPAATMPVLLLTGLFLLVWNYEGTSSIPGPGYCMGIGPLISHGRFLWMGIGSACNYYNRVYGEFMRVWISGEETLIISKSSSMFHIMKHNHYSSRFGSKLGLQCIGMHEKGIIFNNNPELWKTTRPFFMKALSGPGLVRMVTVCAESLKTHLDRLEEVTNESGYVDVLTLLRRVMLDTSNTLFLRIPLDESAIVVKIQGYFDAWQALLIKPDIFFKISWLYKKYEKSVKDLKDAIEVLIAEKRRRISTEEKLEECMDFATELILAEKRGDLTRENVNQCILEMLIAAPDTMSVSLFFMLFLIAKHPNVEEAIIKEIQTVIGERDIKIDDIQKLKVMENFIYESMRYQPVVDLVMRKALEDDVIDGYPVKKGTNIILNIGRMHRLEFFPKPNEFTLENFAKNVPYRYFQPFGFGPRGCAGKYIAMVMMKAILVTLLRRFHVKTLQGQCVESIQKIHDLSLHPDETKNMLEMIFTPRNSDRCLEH

Measured: Potency

N#Cc1ccc(C(c2ccc(C#N)cc2)n2cncn2)cc1
not listed: Aromatase (Homo sapiens)
inactive: all other assays above

Cc1cc(S(=O)(=O)O)c(N)cc1Cl
not listed: [14]
inactive: all other assays above

CCOc1ccc(NC(N)=O)cc1
not listed: [6] | [7] | [8] | [10] | [17]
inactive: all other assays above

CCOc1ccc(OCC)c(Cl)c1
not listed: [6] | [7] | [8] | [10]
inactive: all other assays above

CCOC(=O)[C@H](CCc1ccccc1)N[C@@H](C)C(=O)N1Cc2cc(OC)c(OC)cc2C[C@H]1C(=O)O
not listed: [6] | [7] | [8] | [10] | [14]
inactive: all other assays above

CN(C)Cc1ccccc1
not listed: [14] | [16] | [17] | [18]
inactive: all other assays above

OC[C@H]1O[C@@H](O[C@H]2[C@H](O)[C@@H](O)[C@H](O)O[C@@H]2CO)[C@H](O)[C@@H](O)[C@H]1O
not listed: [14]
inactive: all other assays above

NCCCN1CCN(CCCN)CC1
not listed: [12]
inactive: all other assays above

Cc1ccsc1C(=CCCN1CCC[C@@H](C(=O)O)C1)c1sccc1C
active: [17] 21.1 µM
not listed: [14]
inactive: all other assays above

O=C1CCCCCCCCCCC(=O)OCCO1
not listed: [6] | [7] | [8] | [10] | [15] | [18]
inactive: all other assays above

CCOC(=O)NCCC[Si](OCC)(OCC)OCC
not listed: [6] | [7] | [8] | [10]
inactive: all other assays above

Cc1ncc(CO)c(CN)c1O
not listed: [14] | [17]
inactive: all other assays above

CCC(=O)Nc1ccc(O)cc1
not listed: [6] | [7] | [8] | [10]
inactive: all other assays above

O=C1CCCc2ccccc21
not listed: [6] | [7] | [8] | [10] | [14]
inactive: all other assays above

NS(=O)(=O)c1cc(-c2nn[nH]n2)c(NCc2cccs2)cc1Cl
not listed: [6] | [7] | [8] | [10] | [14]
inactive: all other assays above

CN1CCN(C2=Nc3cc(F)ccc3Cc3ccccc32)CC1
active: [2] 11.9 µM | [3] 8.41 µM | [4] 23.7 µM | [11] 11.9 µM | [12] 13.3 µM
not listed: [17]
inactive: all other assays above

CC(C)C(=O)OC/C=C/c1ccccc1
not listed: [6] | [7] | [8] | [10]
inactive: all other assays above

CCC/C=C/CO
not listed: [6] | [7] | [8] | [10] | [14] | Aromatase (Homo sapiens)
inactive: all other assays above

COC(C)CCO (centres undefined)
not listed: [12] | [14] | [16] | [17] | [18]
inactive: all other assays above

CCCCC1CCC(=O)O1 (centres undefined)
not listed: [6] | [7] | [8] | [10] | [14]
inactive: all other assays above

Cn1cnc2c(F)c(Nc3ccc(Br)cc3Cl)c(C(=O)NOCCO)cc21
not listed: [10] | [11] | [12] | [14] | [16] | [17] | [18]
inactive: all other assays above

CC(CNC1CCCCC1)OC(=O)c1ccccc1 (centres undefined)
not listed: [6] | [7] | [8] | [10]
inactive: all other assays above

O=C1C=CC(=O)O1
not listed: [6] | [7] | [8] | [10] | [14]
inactive: all other assays above

Cc1ccc(C)c(N)c1
active: [17] 77 µM
not listed: [6] | [7] | [8] | [10] | [14]
inactive: all other assays above

Cc1nnc(SCC2=C(C(=O)O)N3C(=O)[C@@H](NC(=O)Cn4cnnn4)[C@H]3SC2)s1
not listed: [6] | [7] | [8] | [10]
inactive: all other assays above

COc1nc(C)nc(NC(=O)NS(=O)(=O)c2ccccc2OCCCl)n1
not listed: [6] | [7] | [8] | [10] | [17]
inactive: all other assays above

CC1=C(CC(=O)O)c2cc(F)ccc2/C1=C\c1ccc(S(C)(=O)=O)cc1
not listed: [7]
inactive: all other assays above

CC(C)OC(C)C
not listed: [6] | [7] | [8] | [10]
inactive: all other assays above

C=Cc1ccccc1
not listed: [6] | [7] | [8] | [10]
inactive: all other assays above

C[C@@H]1CN(c2c(F)c(F)c3c(=O)c(C(=O)O)cn(C4CC4)c3c2F)C[C@H](C)N1
active: [8] 26.6 µM
not listed: [7] | [11] | [12]
inactive: all other assays above

CCN(CC)CC1CCCCN1CC(=O)N1c2ccccc2C(=O)Nc2cccnc21 (centres undefined)
not listed: [6] | [7] | [8] | [10]
inactive: all other assays above
